Assay results: the supplement of paper PMC6411743
± gives the standard deviation of the averaged measurements. Of roughly 6,500 targets only a part is listed; those with the largest changes were picked by preference.

Compound: Nc1ncnc2c1ncn2[C@@H]1O[C@H](COP(=O)(O)OP(=O)(O)OP(=O)(O)O)[C@@H](O)[C@H]1O [adenosine triphosphate]
Experiment: NP40-soluble protein abundance relative to vehicle (solubility fold change) (ratio); higher = more soluble protein in presence of ATP
In short: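 Data come from three independent experiments in which Dounce-homogenised Jurkat crude lysate was treated at eight concentrations from 0.1 to 10 mM. Treatment ran 10 min at room temperature and then 3 min at 37 °C, after which 0.8% NP40 and benzonase were added for 60 min at 4 °C before ultracentrifugation. The supernatant underwent TMT labelling and LC-MS/MS, and vsn-normalised intensities were expressed as fold change against the detergent-processed vehicle in each replicate.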

Sequence of UniProt Q01459 (Q01459 whole entry): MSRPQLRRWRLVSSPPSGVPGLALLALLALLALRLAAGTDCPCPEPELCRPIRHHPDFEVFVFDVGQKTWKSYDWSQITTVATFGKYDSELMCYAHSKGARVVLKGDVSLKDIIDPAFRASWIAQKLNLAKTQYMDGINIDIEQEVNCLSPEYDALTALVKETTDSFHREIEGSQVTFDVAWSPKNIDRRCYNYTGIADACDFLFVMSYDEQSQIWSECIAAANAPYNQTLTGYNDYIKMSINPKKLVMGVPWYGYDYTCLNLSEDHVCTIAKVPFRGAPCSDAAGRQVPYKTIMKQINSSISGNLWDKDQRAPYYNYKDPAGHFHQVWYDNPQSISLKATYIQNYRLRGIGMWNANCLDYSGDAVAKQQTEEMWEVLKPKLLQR
Sequence of UniProt P19397 (P19397 whole entry): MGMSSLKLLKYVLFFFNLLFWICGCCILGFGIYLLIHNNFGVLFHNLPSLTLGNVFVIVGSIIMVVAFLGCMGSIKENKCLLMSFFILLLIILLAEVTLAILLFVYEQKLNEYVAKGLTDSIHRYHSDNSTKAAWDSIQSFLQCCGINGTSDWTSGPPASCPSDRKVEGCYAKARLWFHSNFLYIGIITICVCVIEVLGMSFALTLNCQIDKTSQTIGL
Sequence of UniProt P07737 (P07737 whole entry): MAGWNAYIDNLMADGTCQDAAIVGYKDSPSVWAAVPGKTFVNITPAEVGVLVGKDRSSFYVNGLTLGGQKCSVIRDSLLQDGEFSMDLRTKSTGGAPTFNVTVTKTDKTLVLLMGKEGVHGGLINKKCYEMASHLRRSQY
Sequence of UniProt P05423 (P05423 whole entry): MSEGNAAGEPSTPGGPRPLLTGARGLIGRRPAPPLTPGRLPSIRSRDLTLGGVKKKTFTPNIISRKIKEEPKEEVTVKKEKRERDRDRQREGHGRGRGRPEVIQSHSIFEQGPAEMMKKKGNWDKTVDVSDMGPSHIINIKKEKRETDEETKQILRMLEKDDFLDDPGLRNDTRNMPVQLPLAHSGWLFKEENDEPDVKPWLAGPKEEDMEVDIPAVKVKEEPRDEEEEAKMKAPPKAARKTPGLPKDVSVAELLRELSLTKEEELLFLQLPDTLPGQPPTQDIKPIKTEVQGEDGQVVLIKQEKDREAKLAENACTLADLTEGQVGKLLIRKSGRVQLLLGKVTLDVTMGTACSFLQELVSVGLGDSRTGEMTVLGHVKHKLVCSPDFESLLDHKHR
Sequence of UniProt O75400 (O75400 whole entry): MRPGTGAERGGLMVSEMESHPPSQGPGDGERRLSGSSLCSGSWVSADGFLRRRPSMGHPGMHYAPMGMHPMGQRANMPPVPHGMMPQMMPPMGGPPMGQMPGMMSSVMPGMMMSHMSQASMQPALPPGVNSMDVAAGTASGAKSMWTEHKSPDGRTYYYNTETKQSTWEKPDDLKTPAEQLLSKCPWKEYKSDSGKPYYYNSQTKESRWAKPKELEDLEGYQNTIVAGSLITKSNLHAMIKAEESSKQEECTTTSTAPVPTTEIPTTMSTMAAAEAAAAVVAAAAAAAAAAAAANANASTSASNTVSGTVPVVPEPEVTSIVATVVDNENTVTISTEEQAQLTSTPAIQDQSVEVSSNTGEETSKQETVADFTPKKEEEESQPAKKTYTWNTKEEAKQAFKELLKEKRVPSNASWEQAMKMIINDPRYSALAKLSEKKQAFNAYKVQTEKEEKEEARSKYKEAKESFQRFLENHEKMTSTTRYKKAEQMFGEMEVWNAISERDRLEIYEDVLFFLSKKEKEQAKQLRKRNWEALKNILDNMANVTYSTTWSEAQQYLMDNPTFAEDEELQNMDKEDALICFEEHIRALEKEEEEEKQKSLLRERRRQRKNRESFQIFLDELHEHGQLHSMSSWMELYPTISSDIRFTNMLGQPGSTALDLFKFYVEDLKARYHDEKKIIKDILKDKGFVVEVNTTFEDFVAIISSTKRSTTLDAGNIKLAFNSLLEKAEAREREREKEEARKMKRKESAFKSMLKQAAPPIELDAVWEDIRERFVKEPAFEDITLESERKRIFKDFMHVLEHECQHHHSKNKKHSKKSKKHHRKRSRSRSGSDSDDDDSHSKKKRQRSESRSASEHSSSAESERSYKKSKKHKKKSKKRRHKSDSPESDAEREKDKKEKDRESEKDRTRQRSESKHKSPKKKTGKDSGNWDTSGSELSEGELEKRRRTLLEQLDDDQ
Sequence of UniProt O95639 (O95639 whole entry): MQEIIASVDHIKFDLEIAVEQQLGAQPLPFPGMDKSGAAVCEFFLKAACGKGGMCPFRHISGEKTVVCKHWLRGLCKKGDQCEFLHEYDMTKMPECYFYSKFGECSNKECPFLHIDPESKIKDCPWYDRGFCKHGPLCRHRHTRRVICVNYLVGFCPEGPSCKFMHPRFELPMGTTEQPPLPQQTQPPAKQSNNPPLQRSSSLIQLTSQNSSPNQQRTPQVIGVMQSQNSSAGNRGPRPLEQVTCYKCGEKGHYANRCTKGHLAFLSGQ
Sequence of UniProt P05114 (P05114 whole entry): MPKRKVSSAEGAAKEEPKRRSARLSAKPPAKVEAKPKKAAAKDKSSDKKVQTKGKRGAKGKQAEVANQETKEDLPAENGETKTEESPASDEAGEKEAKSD
Sequence of UniProt P28908 (P28908 whole entry): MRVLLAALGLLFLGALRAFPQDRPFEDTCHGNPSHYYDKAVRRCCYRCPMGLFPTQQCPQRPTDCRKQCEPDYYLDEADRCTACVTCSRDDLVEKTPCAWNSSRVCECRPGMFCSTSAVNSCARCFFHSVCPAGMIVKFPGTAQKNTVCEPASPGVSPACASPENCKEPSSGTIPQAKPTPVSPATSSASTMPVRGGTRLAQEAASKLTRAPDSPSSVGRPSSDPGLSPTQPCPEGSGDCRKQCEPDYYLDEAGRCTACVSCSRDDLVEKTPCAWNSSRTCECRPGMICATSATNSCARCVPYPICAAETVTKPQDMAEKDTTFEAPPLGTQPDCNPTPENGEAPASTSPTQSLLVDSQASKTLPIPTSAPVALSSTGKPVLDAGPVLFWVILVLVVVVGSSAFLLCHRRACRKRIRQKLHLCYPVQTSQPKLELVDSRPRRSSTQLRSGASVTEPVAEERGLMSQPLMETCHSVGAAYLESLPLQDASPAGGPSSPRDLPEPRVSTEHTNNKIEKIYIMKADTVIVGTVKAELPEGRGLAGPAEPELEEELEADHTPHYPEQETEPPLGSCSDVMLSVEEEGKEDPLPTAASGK
Sequence of UniProt P20933 (P20933 whole entry): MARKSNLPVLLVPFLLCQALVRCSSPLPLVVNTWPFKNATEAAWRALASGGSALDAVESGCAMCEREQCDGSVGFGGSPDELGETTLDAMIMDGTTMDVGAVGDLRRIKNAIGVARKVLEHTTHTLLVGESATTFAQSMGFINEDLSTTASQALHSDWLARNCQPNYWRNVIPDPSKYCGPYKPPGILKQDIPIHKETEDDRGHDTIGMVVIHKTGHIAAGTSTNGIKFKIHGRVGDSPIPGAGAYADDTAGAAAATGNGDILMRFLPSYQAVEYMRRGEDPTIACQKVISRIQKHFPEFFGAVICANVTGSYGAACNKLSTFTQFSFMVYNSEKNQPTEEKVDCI
Sequence of UniProt P56381 (P56381 whole entry): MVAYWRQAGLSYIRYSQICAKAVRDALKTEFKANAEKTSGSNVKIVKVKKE
Sequence of UniProt P49748 (P49748 whole entry): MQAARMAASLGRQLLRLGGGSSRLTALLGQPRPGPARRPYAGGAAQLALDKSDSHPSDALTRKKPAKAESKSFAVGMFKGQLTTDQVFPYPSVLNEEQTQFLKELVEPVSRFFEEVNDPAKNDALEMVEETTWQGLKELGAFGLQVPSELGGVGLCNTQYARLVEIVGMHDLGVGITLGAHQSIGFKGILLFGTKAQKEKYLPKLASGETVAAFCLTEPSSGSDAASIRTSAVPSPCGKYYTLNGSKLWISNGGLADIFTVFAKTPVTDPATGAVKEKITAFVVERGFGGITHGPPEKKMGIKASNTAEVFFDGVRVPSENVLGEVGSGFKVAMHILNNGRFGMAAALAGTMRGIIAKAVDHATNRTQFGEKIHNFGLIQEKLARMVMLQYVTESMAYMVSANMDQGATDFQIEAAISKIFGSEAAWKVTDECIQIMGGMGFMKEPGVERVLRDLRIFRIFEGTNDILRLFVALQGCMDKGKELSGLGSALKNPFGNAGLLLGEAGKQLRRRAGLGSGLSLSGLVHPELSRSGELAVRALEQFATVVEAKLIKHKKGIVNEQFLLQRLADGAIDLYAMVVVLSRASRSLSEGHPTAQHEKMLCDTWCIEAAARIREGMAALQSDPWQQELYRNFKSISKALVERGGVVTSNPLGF
Sequence of UniProt P36405 (P36405 whole entry): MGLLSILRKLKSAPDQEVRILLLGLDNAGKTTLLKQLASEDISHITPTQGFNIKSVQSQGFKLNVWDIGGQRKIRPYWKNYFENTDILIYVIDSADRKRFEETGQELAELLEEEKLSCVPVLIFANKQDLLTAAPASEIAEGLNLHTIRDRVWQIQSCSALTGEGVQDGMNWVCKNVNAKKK
Sequence of UniProt P46527 (P46527 whole entry): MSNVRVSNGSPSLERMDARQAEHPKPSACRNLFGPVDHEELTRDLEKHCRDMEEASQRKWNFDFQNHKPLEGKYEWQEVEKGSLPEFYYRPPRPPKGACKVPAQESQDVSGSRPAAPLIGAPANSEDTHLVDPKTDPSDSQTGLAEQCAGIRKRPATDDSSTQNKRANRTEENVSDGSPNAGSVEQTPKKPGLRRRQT
Sequence of UniProt P61586 (P61586 whole entry): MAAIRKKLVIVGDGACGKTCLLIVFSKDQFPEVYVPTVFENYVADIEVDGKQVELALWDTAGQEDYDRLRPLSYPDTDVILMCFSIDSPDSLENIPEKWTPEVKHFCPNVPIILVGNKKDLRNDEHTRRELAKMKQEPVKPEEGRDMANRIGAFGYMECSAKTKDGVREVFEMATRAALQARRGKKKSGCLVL
Sequence of UniProt P55273 (P55273 whole entry): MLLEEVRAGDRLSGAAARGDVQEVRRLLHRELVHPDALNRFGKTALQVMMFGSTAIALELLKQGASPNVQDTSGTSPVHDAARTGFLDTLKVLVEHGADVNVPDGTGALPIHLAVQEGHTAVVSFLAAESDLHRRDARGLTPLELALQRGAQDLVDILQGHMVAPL

Target	NP40-soluble protein abundance (concentration: 1mM)	NP40-soluble protein abundance (concentration: 2mM)	NP40-soluble protein abundance (concentration: 4mM)	NP40-soluble protein abundance (concentration: 6mM)	NP40-soluble protein abundance (concentration: 8mM)	NP40-soluble protein abundance (concentration: 10mM)
CDKN2D (UniProt P55273)	0.959 ± 0.065	0.928 ± 0.036	0.953 ± 0.046	0.953 ± 0.019	0.951 ± 0.024	0.872 ± 0.045
CDKN1B (UniProt P46527)	0.964 ± 0.099	0.998 ± 0.057	0.985 ± 0.08	1.09 ± 0.077	0.919 ± 0.071	0.916 ± 0.1
UniProt P62253	1.06 ± 0.053	1.05 ± 0.071	1 ± 0.07	1.01 ± 0.11	1.03 ± 0.097	0.947 ± 0.049
UniProt P51114|P51114-2	1.644 ± 0.0088	1.79 ± 0.041	2.03 ± 0.048	2.17 ± 0.11	2.32 ± 0.039	2.4 ± 0.045
HSP90AB1 (UniProt P08238)	1.01 ± 0.063	0.99 ± 0.052	0.983 ± 0.05	0.928 ± 0.069	0.953 ± 0.022	0.964 ± 0.064
MTHFD2 (UniProt P13995)	1.02 ± 0.018	1.01 ± 0.02	0.995 ± 0.04	1.01 ± 0.043	1.01 ± 0.032	1 ± 0.026
CTBS (UniProt Q01459)	0.951 ± 0.04	0.98 ± 0.028	0.939 ± 0.038	0.957 ± 0.038	0.932 ± 0.032	0.955 ± 0.013
UniProt P59190	1.18 ± 0.054	2.37 ± 1.5	1.25 ± 0.21	1.16 ± 0.23	1.22 ± 0.2	1.18 ± 0.15
UniProt Q01826|Q01826-2	0.952 ± 0.051	0.96 ± 0.023	0.919 ± 0.039	0.96 ± 0.031	0.928 ± 0.02	0.922 ± 0.011
POLR3D (UniProt P05423)	0.986 ± 0.095	0.962 ± 0.062	0.949 ± 0.071	0.963 ± 0.12	0.965 ± 0.064	0.963 ± 0.065
UniProt O95639|O95639-2|O95639-3	1.3 ± 0.028	1.38 ± 0.046	1.52 ± 0.06	1.64 ± 0.1	1.7 ± 0.039	1.73 ± 0.078
UniProt P62937|P62937-2	0.914 ± 0.063	1.02 ± 0.05	0.894 ± 0.091	0.992 ± 0.084	0.882 ± 0.11	0.962 ± 0.056
HMGN1 (UniProt P05114)	1.23 ± 0.32	2 ± 0.51	1.5 ± 0.35	1.88 ± 0.89	1.67 ± 0.38	1.95 ± 1.1
UniProt P61201|P61201-2	0.9548 ± 0.0092	0.945 ± 0.031	0.9178 ± 0.005	0.968 ± 0.03	0.912 ± 0.043	0.916 ± 0.026
P0DN76|Q01081|Q01081-2 (UniProt Q01081+P0DN76)	2.11 ± 0.23	2.14 ± 0.2	2.22 ± 0.17	2.36 ± 0.16	2.27 ± 0.11	2.24 ± 0.17
CRTAP (UniProt O75718)	1.11 ± 0.024	1.14 ± 0.032	1.16 ± 0.024	1.19 ± 0.034	1.19 ± 0.033	1.2 ± 0.052
LSM11 (UniProt P83369)	1.32 ± 0.26	1.26 ± 0.15	1.4 ± 0.17	1.62 ± 0.32	1.46 ± 0.2	1.69 ± 0.4
PPT1 (UniProt P50897)	0.942 ± 0.054	0.92 ± 0.019	0.877 ± 0.034	0.957 ± 0.035	0.903 ± 0.016	0.86 ± 0.039
SRM (UniProt P19623)	1.03 ± 0.12	1.01 ± 0.1	1 ± 0.083	0.929 ± 0.12	0.998 ± 0.071	0.997 ± 0.068
UniProt P49903|P49903-2	1 ± 0.039	0.992 ± 0.02	0.962 ± 0.049	0.979 ± 0.068	0.966 ± 0.052	0.96 ± 0.042

Target	NP40-soluble protein abundance (concentration: 1mM)	NP40-soluble protein abundance (concentration: 2mM)	NP40-soluble protein abundance (concentration: 4mM)	NP40-soluble protein abundance (concentration: 6mM)	NP40-soluble protein abundance (concentration: 8mM)	NP40-soluble protein abundance (concentration: 10mM)
UniProt P49748|P49748-3	0.997 ± 0.081	0.989 ± 0.064	0.983 ± 0.027	0.934 ± 0.083	0.986 ± 0.015	0.973 ± 0.045
UniProt Q02880-2	1.28 ± 0.061	1.36 ± 0.045	1.57 ± 0.067	1.73 ± 0.13	1.99 ± 0.11	2.07 ± 0.057
UniProt P56381	2.11 ± 1.8	0.927 ± 0.037	0.827 ± 0.014	1.2 ± 0.39	0.93 ± 0.067	0.875 ± 0.046
PRIM2 (UniProt P49643)	1.03 ± 0.057	1.02 ± 0.025	1.02 ± 0.032	1 ± 0.034	1.02 ± 0.028	1.03 ± 0.047
XPA (UniProt P23025)	0.975 ± 0.021	0.979 ± 0.033	0.965 ± 0.054	1.02 ± 0.027	0.954 ± 0.1	0.968 ± 0.05
SNAP29 (UniProt O95721)	0.967 ± 0.086	0.943 ± 0.043	0.939 ± 0.055	0.967 ± 0.04	0.939 ± 0.036	0.877 ± 0.046
UniProt P38398|P38398-7|P38398-4|P38398-8	1.02 ± 0.011	1.05 ± 0.071	1.03 ± 0.035	1.03 ± 0.086	1.02 ± 0.081	1.06 ± 0.03
MRPS25 (UniProt P82663)	0.942 ± 0.092	0.951 ± 0.066	0.96 ± 0.043	0.881 ± 0.09	0.915 ± 0.081	0.928 ± 0.078
SAP30 (UniProt O75446)	0.93 ± 0.092	0.952 ± 0.092	0.907 ± 0.073	0.971 ± 0.15	0.96 ± 0.044	0.915 ± 0.13
UniProt P13674|P13674-2	1.01 ± 0.0016	1.01 ± 0.022	0.994 ± 0.027	1.03 ± 0.054	1.01 ± 0.034	1.04 ± 0.045
UniProt Q00653|Q00653-4	1.006 ± 0.0072	0.99 ± 0.026	0.971 ± 0.025	0.995 ± 0.022	0.965 ± 0.021	0.973 ± 0.012
UniProt P49761|P49761-1|P49761-3	1.317 ± 0.008	1.56 ± 0.035	1.54 ± 0.018	1.43 ± 0.13	1.81 ± 0.23	2.065 ± 0.019
ARL3 (UniProt P36405)	0.978 ± 0.0088	0.944 ± 0.057	0.937 ± 0.057	0.926 ± 0.066	0.945 ± 0.037	0.946 ± 0.049
AGA (UniProt P20933)	0.925 ± 0.059	0.964 ± 0.07	0.978 ± 0.079	0.94 ± 0.081	0.914 ± 0.064	0.876 ± 0.071
CTDSPL2 (UniProt Q05D32)	1.13 ± 0.11	1.13 ± 0.07	1.27 ± 0.09	1.32 ± 0.082	1.33 ± 0.14	1.47 ± 0.03
UniProt P25398	0.879 ± 0.058	0.861 ± 0.073	0.813 ± 0.071	0.817 ± 0.087	0.761 ± 0.043	0.779 ± 0.061
GCSH (UniProt P23434)	0.985 ± 0.048	0.971 ± 0.024	0.986 ± 0.051	1.03 ± 0.05	0.915 ± 0.051	0.927 ± 0.092
CCNA2 (UniProt P20248)	0.998 ± 0.059	0.977 ± 0.027	0.993 ± 0.017	1.03 ± 0.046	0.9881 ± 0.0022	0.995 ± 0.05
UniProt Q03933-2|Q03933	0.912 ± 0.029	1.05 ± 0.065	1.05 ± 0.2	1.09 ± 0.17	1.04 ± 0.048	1.01 ± 0.051
RHOA (UniProt P61586)	0.996 ± 0.14	1.01 ± 0.078	0.968 ± 0.06	1.09 ± 0.069	0.939 ± 0.023	0.944 ± 0.027

Target	NP40-soluble protein abundance (concentration: 1mM)	NP40-soluble protein abundance (concentration: 2mM)	NP40-soluble protein abundance (concentration: 4mM)	NP40-soluble protein abundance (concentration: 6mM)	NP40-soluble protein abundance (concentration: 8mM)	NP40-soluble protein abundance (concentration: 10mM)
PFN1 (UniProt P07737)	0.941 ± 0.059	0.934 ± 0.049	0.918 ± 0.027	0.92 ± 0.059	0.891 ± 0.015	0.911 ± 0.034
UniProt O75400|O75400-2	1.35 ± 0.075	1.44 ± 0.086	1.65 ± 0.097	2.14 ± 0.13	2.39 ± 0.13	2.62 ± 0.2
DCK (UniProt P27707)	0.955 ± 0.067	0.98 ± 0.052	0.914 ± 0.046	0.935 ± 0.093	0.933 ± 0.03	0.948 ± 0.044
UniProt Q06787-5|Q06787-6|Q06787-8|Q06787|Q06787-3|Q06787-7|Q06787-9|R9WNI0	1.16 ± 0.14	1.27 ± 0.1	1.56 ± 0.17	1.83 ± 0.13	2.14 ± 0.19	2.48 ± 0.15
UniProt P62854	0.92 ± 0.095	0.912 ± 0.11	0.911 ± 0.18	0.809 ± 0.13	0.745 ± 0.099	0.843 ± 0.13
UniProt P49354|H0YCW1	1.05 ± 0.088	1.01 ± 0.059	1.03 ± 0.053	0.955 ± 0.12	1.04 ± 0.076	0.996 ± 0.062
UniProt P26639	1 ± 0.1	0.988 ± 0.075	0.95 ± 0.078	0.928 ± 0.11	0.989 ± 0.054	0.949 ± 0.042
UniProt P67870|Q5SRQ6	0.972 ± 0.024	1 ± 0.021	1.013 ± 0.0063	1.05 ± 0.067	1.07 ± 0.019	1.04 ± 0.017
UniProt P28908|P28908-3	0.986 ± 0.073	0.999 ± 0.0037	1.08 ± 0.13	0.992 ± 0.073	0.951 ± 0.041	0.964 ± 0.026
UniProt P50750-2|P50750	1.18 ± 0.047	1.26 ± 0.047	1.38 ± 0.018	1.47 ± 0.13	1.64 ± 0.058	1.7 ± 0.1
EIF2S1 (UniProt P05198)	1.04 ± 0.043	1.05 ± 0.034	1.02 ± 0.027	1.04 ± 0.07	1.06 ± 0.053	1.05 ± 0.051
GSTM2 (UniProt P28161)	0.96 ± 0.07	0.952 ± 0.054	0.886 ± 0.043	0.889 ± 0.035	0.911 ± 0.058	0.861 ± 0.056
ATF1 (UniProt P18846)	0.986 ± 0.2	0.951 ± 0.033	1.02 ± 0.14	0.999 ± 0.054	0.97 ± 0.074	0.917 ± 0.068
SPN (UniProt P16150)	0.828 ± 0.17	0.803 ± 0.16	0.812 ± 0.13	0.835 ± 0.14	0.765 ± 0.094	0.71 ± 0.2
RBM25 (UniProt P49756)	1.21 ± 0.074	1.33 ± 0.12	1.68 ± 0.22	2.25 ± 0.24	2.63 ± 0.34	3.08 ± 0.38
CD53 (UniProt P19397)	0.898 ± 0.042	0.833 ± 0.05	0.85 ± 0.06	0.832 ± 0.049	0.823 ± 0.07	0.791 ± 0.093
AP3M2 (UniProt P53677)	1.09 ± 0.019	1.08 ± 0.016	1.13 ± 0.043	1.02 ± 0.047	1.06 ± 0.051	1.08 ± 0.069
CST3 (UniProt P01034)	0.964 ± 0.083	0.971 ± 0.063	1 ± 0.11	1.03 ± 0.11	1.05 ± 0.15	1.05 ± 0.14
SOAT1 (UniProt P35610)	1.02 ± 0.042	1 ± 0.028	0.999 ± 0.055	0.97 ± 0.029	1.03 ± 0.019	0.971 ± 0.041
CDK6 (UniProt Q00534)	0.984 ± 0.047	0.999 ± 0.051	0.988 ± 0.05	0.955 ± 0.058	0.966 ± 0.041	0.974 ± 0.064
